Measured values reported in PMC4336329 (PLoS ONE, 2015).
In all, about 310,000 compounds went through this assay and about 14,000 (4.5%) showed an effect of 50% or more. Effects have a minus sign here. The sample holds strong results, similar compounds and a random draw of the others, so the mix is not that of the screen.

Biological target: human ether-à-go-go-related gene (hERG) potassium channel (human, UniProt Q12809)
Experiment: primary screen, population patch clamp on CHO cells stably expressing hERG; higher = less effect of the substance
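Further: peak tail current of the secondary pulse compared with the same well before compound.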

Sequence of human ether-à-go-go-related gene (hERG) potassium channel (Q12809 whole entry, looked up): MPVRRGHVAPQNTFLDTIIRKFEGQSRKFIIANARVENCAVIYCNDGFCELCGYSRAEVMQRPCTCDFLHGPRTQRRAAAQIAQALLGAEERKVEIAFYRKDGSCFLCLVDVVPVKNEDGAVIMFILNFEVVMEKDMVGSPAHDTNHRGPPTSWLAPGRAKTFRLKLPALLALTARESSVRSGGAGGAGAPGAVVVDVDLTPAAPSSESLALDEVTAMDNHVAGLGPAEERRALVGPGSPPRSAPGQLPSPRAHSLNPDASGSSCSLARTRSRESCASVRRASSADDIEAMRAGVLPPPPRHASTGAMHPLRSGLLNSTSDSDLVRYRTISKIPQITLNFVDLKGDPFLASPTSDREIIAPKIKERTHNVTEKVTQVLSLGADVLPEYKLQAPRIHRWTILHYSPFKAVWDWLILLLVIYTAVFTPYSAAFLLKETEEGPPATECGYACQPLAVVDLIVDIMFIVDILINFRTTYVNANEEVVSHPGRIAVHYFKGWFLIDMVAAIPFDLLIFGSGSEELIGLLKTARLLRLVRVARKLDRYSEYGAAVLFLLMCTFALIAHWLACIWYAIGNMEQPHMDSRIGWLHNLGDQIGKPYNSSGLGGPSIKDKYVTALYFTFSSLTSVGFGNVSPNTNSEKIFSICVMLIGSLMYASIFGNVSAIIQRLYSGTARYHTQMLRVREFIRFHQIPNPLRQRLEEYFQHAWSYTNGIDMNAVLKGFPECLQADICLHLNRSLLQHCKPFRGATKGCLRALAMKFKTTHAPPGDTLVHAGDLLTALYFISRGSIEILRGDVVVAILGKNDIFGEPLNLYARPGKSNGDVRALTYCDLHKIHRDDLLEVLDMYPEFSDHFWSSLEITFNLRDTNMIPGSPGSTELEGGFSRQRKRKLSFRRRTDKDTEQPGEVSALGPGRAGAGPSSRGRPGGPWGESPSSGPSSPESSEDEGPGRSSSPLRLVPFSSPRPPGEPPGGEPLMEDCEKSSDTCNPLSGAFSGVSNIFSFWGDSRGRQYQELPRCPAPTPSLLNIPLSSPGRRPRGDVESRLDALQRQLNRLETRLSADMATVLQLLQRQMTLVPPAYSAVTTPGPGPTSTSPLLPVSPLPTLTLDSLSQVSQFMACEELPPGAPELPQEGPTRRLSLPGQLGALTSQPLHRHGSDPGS

First: Cc1ccc([N+](=O)[O-])c(OCC(O)CNC(C)(C)C)c1.Cl (stereo not shown)
Second: COc1ccc(CNCC(O)COc2ccc(C)cc2[N+](=O)[O-])cc1 (stereo not shown)
The “hERG current change (%, negative = inhibition) at 10uM” value of the first is higher: 3.01% for the first, -71.2% for the second.

First: COc1ccc(OCCOCCOc2ccc(C)cc2[N+](=O)[O-])cc1
Second: N#Cc1ccc(OCC(=O)OCCCOC(=O)COc2ccc(C#N)cc2)cc1
The “hERG current change (%, negative = inhibition) at 10uM” value of the first is higher: -22.4% for the first, -66.8% for the second.

First: COc1ccc(CNCC(O)COc2cccc3c2OC(C)(C)C3)cc1.Cl (stereo not shown)
Second: CC1(C)Cc2cccc(OCC(O)CNCc3ccccn3)c2O1.Cl (stereo not shown)
The “hERG current change (%, negative = inhibition) at 10uM” value of the first is lower: -60.5% for the first, -25.1% for the second.

Compared with `COC(=O)c1ccc(COc2cccc3c2OC(C)(C)C3)cc1`, `CC(=O)Nc1ccc(C(=O)N/N=C/c2ccccc2OCc2ccccc2)cc1` is higher in “hERG current change (%, negative = inhibition) at 10uM” value: 28.7% for the first, 29.2% for the second.

First: O=C(CSc1nnc(-c2cccnc2)o1)N1CCCCC1
Second: O=C(CCN1C(=O)COc2ccccc21)N1CCCCC1
The “hERG current change (%, negative = inhibition) at 10uM” value of the first is higher: 9.4% for the first, -6.49% for the second.

Going from `CC(C)C(NC(=O)C1CCCCC1)C(=O)NCc1ccccn1` (stereo not shown) to `Cc1nc2cc(C(=O)O)ccc2n1C1CCCCC1`, the “hERG current change (%, negative = inhibition) at 10uM” value falls from 9.17% to 7.52%.

First: CC(C)CC1C(C#N)=C(N)SC(N)=C1C#N
Second: CCOC(=O)C1=C(COC(=O)c2ccc(C)s2)NC(=O)NC1C (stereo not shown)
The “hERG current change (%, negative = inhibition) at 10uM” value of the first is higher: 15.9% for the first, -5.32% for the second.

Compared with `CCc1cccc(C)c1NC(=O)CN(C)S(=O)(=O)c1ccc(-c2ccc(=O)[nH]n2)s1`, `Cc1cccc(C)c1NC(=O)CN(C)S(=O)(=O)c1ccc(-c2ccc(=O)[nH]n2)s1` is higher in “hERG current change (%, negative = inhibition) at 10uM” value: -55.3% for the first, -51.7% for the second.

Going from `Cc1cccc2sc(NC(=O)CN(C)S(=O)(=O)c3ccc(Br)s3)nc12` to `Cc1cc(NC(=O)CN(C)S(=O)(=O)c2ccc(-c3ccc(=O)[nH]n3)s2)ccc1Br`, the “hERG current change (%, negative = inhibition) at 10uM” value rises from -2.49% to 7.95%.

First: Cc1ccc(N(C)S(=O)(=O)c2ccc(-c3ccc(=O)[nH]n3)s2)cc1C
Second: CCOc1ccc(N(C)S(=O)(=O)c2ccc(-c3ccc(=O)[nH]n3)s2)cc1
The “hERG current change (%, negative = inhibition) at 10uM” value of the first is higher: 13.7% for the first, -15.6% for the second.

Going from `COc1cc(OC)cc(C(=O)N[C@H](C(=O)OCC(=O)Nc2ccc(F)c(F)c2)C(C)C)c1` to `COc1cc(OC)cc(C(=O)N2CCN(C(=O)c3cccc(F)c3)CC2)c1`, the “hERG current change (%, negative = inhibition) at 10uM” value rises from -8.85% to -3.19%.

Going from `Cc1cc(/C=C2\SC(=O)N(C)C2=O)c(C)n1-c1ccc(S(N)(=O)=O)cc1` to `Cc1ccc(S(=O)(=O)N/N=C/c2cccs2)cc1`, the “hERG current change (%, negative = inhibition) at 10uM” value falls from 13.3% to 9.65%.

Going from `COc1cccc(-c2cc(C(F)(F)F)nc(NCc3ccco3)n2)c1` to `CCC(C)Sc1cc(-c2nc3ccc(C)cn3c2NCc2ccccc2)ccc1OC.O=C(O)C(F)(F)F` (stereo not shown), the “hERG current change (%, negative = inhibition) at 10uM” value falls from 18.8% to -1.12%.

Going from `Fc1cccc(Cl)c1-c1nnc2ccc3ccccc3n12` to `Cc1cccc(NC(=O)c2ccc3c(c2)C(=O)N(c2ccccc2C)C3=O)n1`, the “hERG current change (%, negative = inhibition) at 10uM” value falls from 10.3% to -10.5%.

First: Cc1ccc2c(c1)N(C(=O)CCC(=O)N1CCN(c3cccc(C)c3C)CC1)CCO2
Second: Cc1ccc(C)c(N2CCN(C(=O)CCC(=O)N3CCOc4ccc(Cl)cc43)CC2)c1
The “hERG current change (%, negative = inhibition) at 10uM” value of the first is higher: -18.7% for the first, -18.9% for the second.

First: O=C(O)CCC(=O)N1CCOc2ccc(Cl)cc21
Second: O=C(CCC(=O)N1CCOc2ccc(Cl)cc21)N1CCN(c2ccccn2)CC1
The “hERG current change (%, negative = inhibition) at 10uM” value of the first is higher: 2.92% for the first, -57.5% for the second.

First: O=C(CCN1C(=O)COc2ccccc21)N1CCN(c2ccccn2)CC1
Second: O=C(CCN1C(=O)COc2ccccc21)N1CCN(c2ccccc2)CC1
The “hERG current change (%, negative = inhibition) at 10uM” value of the first is lower: -69.3% for the first, -15% for the second.

First: Cc1ccc2c(c1)N(C(=O)CCC(=O)N1CCN(c3ccccn3)CC1)CCO2
Second: Cc1ccc2c(c1)N(C(=O)CCC(=O)N1CCN(c3ccccn3)CC1)CC(C)O2 (stereo not shown)
The “hERG current change (%, negative = inhibition) at 10uM” value of the first is lower: -52.2% for the first, -46.1% for the second.

Going from `CCC(NC(=O)Nc1ncccc1C)(C(F)(F)F)C(F)(F)F` to `CCCCc1ccc(NC(=O)NCc2cccnc2)cc1`, the “hERG current change (%, negative = inhibition) at 10uM” value falls from -3.33% to -41.4%.

First: COc1ccc(CN2C(=O)CN(C3CCCCCC3)C(=O)C2c2ccc(F)cc2)cc1 (stereo not shown)
Second: COc1ccc(C(=O)N2CCC(n3c(C)nc4cc(F)ccc43)CC2)cc1
The “hERG current change (%, negative = inhibition) at 10uM” value of the first is higher: 3.27% for the first, -73.4% for the second.

Going from `CCOC(=O)C1=C(COC(=O)c2cccnc2Cl)NC(=O)NC1C` (stereo not shown) to `CCOC(=O)C1=C(COC(=O)c2ncc(Cl)c(Cl)c2Cl)NC(=O)NC1C` (stereo not shown), the “hERG current change (%, negative = inhibition) at 10uM” value falls from 6.19% to -60.6%.

Compared with `CCOC(=O)CCc1c(C)nc(SCCN2CCCC2)c(C#N)c1C`, `CCOC(=O)CCc1c(C)nc(SCC(=O)O)c(C#N)c1C` is higher in “hERG current change (%, negative = inhibition) at 10uM” value: -63.9% for the first, -2.59% for the second.

First: CCOC(=O)CCc1c(C)nc(SCc2ccc(C(=O)O)cc2)c(C#N)c1C
Second: CCOC(=O)c1c(NC(=O)CCN2C(=O)c3ccccc3C2=O)sc(C(=O)OC(C)C)c1C
The “hERG current change (%, negative = inhibition) at 10uM” value of the first is lower: -11.7% for the first, -4.35% for the second.

First: CS(=O)(=O)Nc1ccc(C(=O)CC(=O)Nc2ccc([N+](=O)[O-])cc2)cc1
Second: COc1ccc(C(=O)CC(=O)Nc2ccc([N+](=O)[O-])cc2)cc1
The “hERG current change (%, negative = inhibition) at 10uM” value of the first is lower: -60.7% for the first, -1.39% for the second.

First: COc1ccc(NS(=O)(=O)c2cc(NC(=O)CC(=O)c3ccc([N+](=O)[O-])cc3)ccc2C)cc1
Second: COc1ccc(-n2c(C)nc3cc(C(=O)N4CCOCC4)ccc32)cc1
The “hERG current change (%, negative = inhibition) at 10uM” value of the first is higher: 5.94% for the first, -14.1% for the second.

Compared with `COc1cccc(CC(=O)NCC2(N3CCCCC3)CCCCC2)c1`, `COc1cc(OC)cc(C(=O)N2CCC(N3CCCCCC3)CC2)c1` is lower in “hERG current change (%, negative = inhibition) at 10uM” value: 25% for the first, -5.77% for the second.

Compared with `Cn1cc(Br)c(C(=O)NC2CCCCCC2)n1`, `COc1cc(C(=O)N2CCC(N3CCCCCC3)CC2)cc(OC)c1OC.O=C(O)C(=O)O` is lower in “hERG current change (%, negative = inhibition) at 10uM” value: 2.74% for the first, -2.57% for the second.

Going from `Cc1cccn2c(=O)nc(SCC(=O)Nc3ccc4c(c3)OCO4)nc12` to `Cc1nc2cc(F)ccc2n1C1CCN(C(=O)c2ccc(F)cc2F)CC1`, the “hERG current change (%, negative = inhibition) at 10uM” value falls from -5.58% to -56.4%.

First: CCN(C(=O)CSc1nc2nc(C)cc(C)n2n1)C1CCS(=O)(=O)C1 (stereo not shown)
Second: CCOC(=O)C1CCCN(S(=O)(=O)c2cn(C)c(=O)n(C)c2=O)C1 (stereo not shown)
The “hERG current change (%, negative = inhibition) at 10uM” value of the first is higher: 20.5% for the first, 12.8% for the second.

Compared with `CC(=O)N1CCN(C(=O)COC(=O)COc2ccc(C#N)cc2)CC1`, `Cn1c(=O)cc(OCCCC(=O)N2CCN(c3ccccc3)CC2)c2ccccc21` is lower in “hERG current change (%, negative = inhibition) at 10uM” value: 4.54% for the first, -47.3% for the second.

First: N#Cc1ccccc1OCC(=O)OCCCOC(=O)COc1ccccc1C#N
Second: CCOc1c2ccc(C(=O)NCCCCc3ccccc3)cc2nn1C
The “hERG current change (%, negative = inhibition) at 10uM” value of the first is higher: 10.1% for the first, -14.5% for the second.

First: C=CCOc1ccccc1CNc1cccc(F)c1
Second: Cc1nc2cc(F)ccc2n1C1CCN(S(=O)(=O)c2ccccc2)CC1
The “hERG current change (%, negative = inhibition) at 10uM” value of the first is higher: 14.2% for the first, -48.6% for the second.

Compared with `Cl.OC(COc1cccc2ccccc12)CN1CCN(c2ccccn2)CC1` (stereo not shown), `Cl.OC(COc1ccc(Cl)c2ccccc12)CN1CCN(c2ccccn2)CC1` (stereo not shown) is higher in “hERG current change (%, negative = inhibition) at 10uM” value: -49.2% for the first, -21.9% for the second.

First: Cl.OC(COC(c1ccc(Cl)cc1)c1ccc(Cl)cc1)CN1CCN(c2ccccn2)CC1 (stereo not shown)
Second: OC(COC(c1ccccc1)c1ccccc1)CN1CCN(c2ccccn2)CC1 (stereo not shown)
The “hERG current change (%, negative = inhibition) at 10uM” value of the first is lower: -82.4% for the first, -74.7% for the second.

Compared with `Cc1cc(C)c2nc(-c3ccccn3)cc(C(=O)n3cccn3)c2c1`, `CCOC(=O)c1cnc2c(C)cc(C)cc2c1NCCCN1CCOCC1` is lower in “hERG current change (%, negative = inhibition) at 10uM” value: 22.9% for the first, -59.7% for the second.

Compared with `S=C(NCCc1ccccc1)NCCc1cnc[nH]1`, `C#CCNC(=O)C1=C[C@@H](c2ccccc2)C[C@@H](OCCCCO)O1` is lower in “hERG current change (%, negative = inhibition) at 10uM” value: -4.01% for the first, -13.4% for the second.

Compared with `Cc1cc(=O)[nH]c(SCCCOc2ccccc2Cl)n1`, `CC(=O)c1cc(O)c2ccccc2c1O` is lower in “hERG current change (%, negative = inhibition) at 10uM” value: 3.82% for the first, -2.58% for the second.

First: CCOC(=O)c1cnc2c(C(=O)OC)cccc2c1NCCN1CCOCC1
Second: CCOC(=O)c1cnc2c(CC)cccc2c1NCCN1CCOCC1
The “hERG current change (%, negative = inhibition) at 10uM” value of the first is lower: -70% for the first, -44.4% for the second.

Going from `CCOC(=O)c1cnc2c(Cl)cccc2c1NCCCN1CCOCC1` to `CCOC(=O)c1cnc2c(Cl)cccc2c1NCCN1CCOCC1`, the “hERG current change (%, negative = inhibition) at 10uM” value rises from -44.7% to -15.3%.

Going from `CCOC(=O)c1cnc2c(Cl)cc(Cl)cc2c1NCCCN1CCOCC1` to `CCOC(=O)c1cnc2c(C)cc(Cl)cc2c1NCCCN1CCOCC1`, the “hERG current change (%, negative = inhibition) at 10uM” value rises from -4.47% to 1.44%.

First: CCOC(=O)c1cnc2c(CC)cccc2c1NCCCN1CCOCC1
Second: CCOC(=O)c1cnc2c(C)cccc2c1NCCCN1CCOCC1
The “hERG current change (%, negative = inhibition) at 10uM” value of the first is higher: -35.6% for the first, -72.8% for the second.

Compared with `COc1cc(OC)cc(OC(=O)C2CCN(C(=O)c3ccc(F)cc3)CC2)c1`, `COc1cc(OC)cc(C(=O)N2CCC(n3c(C)nc4cc(F)ccc43)CC2)c1` is lower in “hERG current change (%, negative = inhibition) at 10uM” value: -7.47% for the first, -59% for the second.

Compared with `COc1cc(C(=O)N2CCC(n3cnc4cc(F)ccc43)CC2)cc(OC)c1OC`, `COC(=O)C1CCN(C(=O)c2cc(OC)c(OC)c(OC)c2)CC1` is higher in “hERG current change (%, negative = inhibition) at 10uM” value: -56.9% for the first, 19.3% for the second.

Compared with `Cc1c(N=Nc2c(O)n(C)c(=O)n(C)c2=O)c(=O)n(-c2ccccc2)n1C`, `O=C(c1cccs1)N1CCN(C(=O)c2ccco2)c2ccccc2C1` is lower in “hERG current change (%, negative = inhibition) at 10uM” value: 8.74% for the first, -13.6% for the second.
